TGFb SMAD3 inh: TGF-b pathway inhibition; HepG2 CAGA-GFP TGF-b/SMAD3 reporter, GFP fluorescence, 18 h; TGF-beta stimulated, 500 pg/mL final; Potency, µM (titrated, usually from 46.1 µM), inactives show at the top dose activity, negative = inhibition, usual class: inhibitors; actives 1.2% (n = 410,000); note: potency is the fitted concentration of half-maximal effect; % is set by controls: 0 for no effect and ±100 for the full control effect; nearly all actives have a fitted effect of over 65% in size
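Inhibition was scored as loss of TGF-beta-induced (500 pg/mL final, 18 hours, 37 degrees C) GFP in HEPG2 cells carrying a CAGA-GFP reporter, in DMEM with 1% FBS. Well GFP was summed per cell; Activity was normalised to unstimulated and stimulated DMSO wells, then concentration-response fitting.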
TDP1 block: TDP1 (human) enzyme inhibition | Q9NUW8 | recombinant TDP1, AlphaScreen DNA substrate cleavage | Potency, µM (highest dose often 130 µM), for the others: at the top dose activity change, negative = inhibition, actives largely listed as inhibitors | actives 0.28% (n = 350,000) | AID 485290; note: potency is the fitted concentration of half-maximal effect; % is set by controls: 0 for no effect and ±100 for the full control effect; nearly all actives have a fitted effect of over 40% in size
Target sequence (Q9NUW8 whole entry, looked up): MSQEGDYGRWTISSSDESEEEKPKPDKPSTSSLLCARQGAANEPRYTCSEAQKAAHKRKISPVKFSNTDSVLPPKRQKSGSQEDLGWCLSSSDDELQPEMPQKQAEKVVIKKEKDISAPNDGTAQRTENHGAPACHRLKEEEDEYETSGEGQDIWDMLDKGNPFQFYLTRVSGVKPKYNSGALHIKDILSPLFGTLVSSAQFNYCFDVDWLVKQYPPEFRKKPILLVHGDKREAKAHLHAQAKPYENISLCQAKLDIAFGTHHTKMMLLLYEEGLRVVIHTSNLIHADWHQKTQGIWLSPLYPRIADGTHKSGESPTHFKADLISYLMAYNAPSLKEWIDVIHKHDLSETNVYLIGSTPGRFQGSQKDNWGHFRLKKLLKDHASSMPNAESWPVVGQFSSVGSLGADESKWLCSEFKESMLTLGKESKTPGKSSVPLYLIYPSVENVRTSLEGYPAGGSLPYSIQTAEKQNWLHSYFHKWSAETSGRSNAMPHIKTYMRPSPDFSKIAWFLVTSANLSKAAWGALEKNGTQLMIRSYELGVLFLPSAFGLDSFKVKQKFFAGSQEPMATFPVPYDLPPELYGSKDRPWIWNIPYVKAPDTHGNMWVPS
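Signal: AlphaScreen proximity between streptavidin donor and anti-FITC acceptor beads on intact substrate. Reaction: Tdp1 1 nM, substrate 15 nM final, 5 min RT after 15 min compound preincubation.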
TDP1 cell CPT: DT40-hTDP1 cell growth loss with CPT | chicken DT40 Tdp1-/-;hTDP1 cells + 20 nM CPT, ATP luminescence, 48 h | Potency, µM (doses to about 46.2 µM), inactives show at the top dose activity change, negative = growth inhibition, actives largely listed as inhibitors | actives 12% (n = 420,000) | AID 686979; note: potency is the fitted concentration of half-maximal effect; % is set by controls: 0 for no effect and ±100 for the full control effect; nearly all actives have a fitted effect of over 55% in size
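Chicken DT40 Tdp1-/- cells stably complemented with human TDP1 were seeded at 400 cells/well in medium containing 20 nM camptothecin, exposed to pin-transferred compounds, and grown at 37 °C for at least 48 hr. Viability was read as ATP luminescence.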
IL1B secr inh: inhibitors of inflammasome signaling (IL-1 beta secretion); THP-1 LPS/ATP IL-1B secretion, AlphaLISA, 16 h; stronger effect = lower value; activity change, % at 57.5 µM; actives 4.7% (n = 360,000); AID 743279; in the data active = activity change below about -50%; inconclusive = mostly about -30% to -49%; note: % is set by controls: 0 for no effect and ±100 for the full control effect
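THP-1 cells pretreated 1 hr with compounds (up to 57.5 uM final), then stimulated with LPS (250 ng/mL final) plus ATP (1.25 mM final); secreted IL-1B measured by AlphaLISA after 16 hr, decreased signal indicating inhibition.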
HepG2 viability: counter-screen for TGF-b inhibitors: cytotoxicity in HepG2 cells; AID 588856; HepG2 CAGA-GFP viability, ATP luminescence, 18 h; actives 0.76% (n = 410,000); Potency, µM (titrated, usually from 46.1 µM), for the others: at the highest dose activity change, negative = cytotoxicity, most hits filed as cytotoxic; note: potency is the fitted concentration of half-maximal effect
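CellTiter-Glo luminescence gave cytotoxicity after 18 hours at 37 degrees C. The cells were HepG2 CAGA-GFP in 1% FBS DMEM, stimulated with 500 pg/mL TGF-beta after compound addition. %Activity was normalised to no-cell wells (complete cell-killing) and DMSO (no toxicity), and curves were fitted and classified.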
TDP1 cell noCPT: qHTS for Inhibitors of human tyrosyl-DNA phosphodiesterase 1 (TDP1): qHTS in cells in absence of CPT; DT40 Tdp1-/- hTDP1 cells, no CPT, ATP luminescence, 48 h; Potency, µM (highest dose often 46.2 µM), for inactives: top-dose activity change, negative = growth inhibition, actives largely listed as inhibitors; actives 15% (n = 420,000); AID 686978, 2013; note: potency is the fitted concentration of half-maximal effect; % is set by controls: 0 for no effect and ±100 for the full control effect; nearly all actives have a fitted effect of over 55% in size
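Cells were dispensed at 400 per well, compounds added by pin tool, plates incubated ≥48 hr at 37 °C, then CellTiter-Glo added for 30 min at room temperature before luminescence reading. Line: DT40 Tdp1-/- complemented with hTDP1; camptothecin omitted.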
* = called active by the depositor; [ ] = remark or other dose. A selection: hits, their analogues and other compounds. The true share with any hit is near 19%. Unless noted, calls come from the whole dose curve; as a rule, active = well fitted curve in the direction sought with a large enough effect; inconclusive = small, poorly fitted or top-dose-only effect, or another doubt; inactive = no such curve, though single readings can be large; an effect the other way counts as inactive or inconclusive.

COc1ccc(Cc2c(-c3ccc(C)cc3)nc3c4ccccc4ccn23)c(C)c1 was read as TGFb SMAD3 inh -15%, TDP1 cell CPT inconclusive, IL1B secr inh -18, HepG2 viability -25% and TDP1 cell noCPT inconclusive.
Screening Clc1ccc(C(c2nnnn2C2CCCC2)N2CCN(Cc3ccncc3)CC2)cc1 (stereo not given) returned TGFb SMAD3 inh 45%, TDP1 block -3%, TDP1 cell CPT inconclusive, IL1B secr inh -19, HepG2 viability -16% and TDP1 cell noCPT inconclusive.
CCOc1ccc(CCNC(=O)COC(=O)C2CC2)cc1OCC was read as TGFb SMAD3 inh 1%, TDP1 block -2%, TDP1 cell CPT 11%, IL1B secr inh 1, HepG2 viability 2% and TDP1 cell noCPT 4%.
Screening CC(C)(C)C1(O)CCN2CC3c4ccccc4CCc4cccc(c43)C2C1 (stereo not given) returned TDP1 cell CPT 17µM* and TDP1 cell noCPT 24µM*.
Screening CCC(=O)Nc1ccccc1-c1nc2ccccc2n(C(CC)C(=O)Nc2cccc(C(C)=O)c2)c1=O (stereo not given) returned TGFb SMAD3 inh inconclusive, TDP1 block 11%, TDP1 cell CPT inconclusive, HepG2 viability 1% and TDP1 cell noCPT inconclusive.
Oc1ccc(/C=C/c2ccccc2)c2cccnc12 was read as TDP1 block 1%.
N#CN=c1snc(-c2ccccc2)n1-c1ccc(Br)cc1 was read as TGFb SMAD3 inh -6%, TDP1 cell CPT inconclusive, HepG2 viability 0% and TDP1 cell noCPT inconclusive.
For O=C1CC[C@@H](CN(Cc2ccccn2)Cc2nc(Cc3ccccc3)no2)N1 the results were TGFb SMAD3 inh 1%, TDP1 cell CPT 11%, IL1B secr inh 12, HepG2 viability 20% and TDP1 cell noCPT -23%.
`CCN(CC)C(=O)C1CCCN(Cc2ccccc2)C1` (stereo not given) gave TGFb SMAD3 inh 4%, TDP1 block -5%, TDP1 cell CPT inconclusive, IL1B secr inh -13, HepG2 viability 5% and TDP1 cell noCPT -2%.
O=C(c1ccc(Cl)c(S(=O)(=O)N2CCCC2)c1)N1CCCCC1 was read as TGFb SMAD3 inh 5%, TDP1 block 3%, TDP1 cell CPT -18%, IL1B secr inh 5, HepG2 viability 11% and TDP1 cell noCPT inconclusive.
For CC1CCN(C(=O)/C=C/c2ccc(C(C)(C)C)cc2)CC1 the results were TGFb SMAD3 inh 0%, TDP1 block 0%, TDP1 cell CPT inconclusive, IL1B secr inh -14, HepG2 viability -32% and TDP1 cell noCPT 21µM*.
For CC(=O)Nc1ccc(-c2ccnc3c2CC(C(=O)Nc2cccc(OC(F)(F)F)c2)O3)cc1 (stereo not given) the results were TGFb SMAD3 inh inconclusive, TDP1 cell CPT 21µM*, IL1B secr inh -13, HepG2 viability -23% and TDP1 cell noCPT 18µM*.
Screening CN1C(=O)C(O)(CC(=O)c2ccccc2O)c2cc(Br)ccc21 (stereo not given) returned TGFb SMAD3 inh inconclusive, TDP1 block 4%, TDP1 cell CPT 5.2µM*, IL1B secr inh 50, HepG2 viability -23% and TDP1 cell noCPT 5.8µM*.
Screening Cc1sc(NC(=O)c2ccc(F)cc2)c(CN2CCCCCC2)c1C returned TGFb SMAD3 inh 0%, TDP1 block 3%, TDP1 cell CPT 13µM*, IL1B secr inh -28, HepG2 viability -24% and TDP1 cell noCPT 13µM*.
Screening O=C(NCc1ccco1)C1CCN(C(=O)N2CCOc3ccc(Cl)cc32)CC1 returned TGFb SMAD3 inh -5%, TDP1 block 4%, TDP1 cell CPT -27%, HepG2 viability 5% and TDP1 cell noCPT inconclusive.
Screening Cc1ccc(OCC(=O)N2N=C(c3cccnc3)CC2(O)C(F)(F)F)cc1C (stereo not given) returned TGFb SMAD3 inh -16%, TDP1 block -1%, TDP1 cell CPT 16µM*, IL1B secr inh -6, HepG2 viability -1% and TDP1 cell noCPT inconclusive.
Screening Cc1cc(Cl)ccc1-c1cc2nc(NCCCN(C)C)n(C)c(=O)c2s1 returned TGFb SMAD3 inh inconclusive, TDP1 cell CPT 23µM*, IL1B secr inh -11, HepG2 viability 14µM* and TDP1 cell noCPT 13µM*.
`CCOC(=O)c1cc(-c2cccs2)nc2c1c(C)nn2-c1ccccn1` gave TGFb SMAD3 inh inconclusive, TDP1 block -1%, TDP1 cell CPT 15µM*, IL1B secr inh -79*, HepG2 viability -22% and TDP1 cell noCPT 15µM*.
OCCN(Cc1ccccc1)CC(O)COc1ccc(-c2ccccc2)cc1 (stereo not given) was read as TGFb SMAD3 inh inconclusive, TDP1 block 5%, TDP1 cell CPT 29µM*, IL1B secr inh -76*, HepG2 viability -113% and TDP1 cell noCPT inconclusive.
Screening Cc1cc(C)cc(NC(=O)c2cnn(-c3ccccc3)c2C2CCNCC2)c1 returned TGFb SMAD3 inh -21%, TDP1 block 4%, TDP1 cell CPT inconclusive, IL1B secr inh -26, HepG2 viability -23% and TDP1 cell noCPT 16µM*.
For CCNC(=S)Nc1cccc([N+](=O)[O-])c1 the results were TDP1 block -5%.
`O=C(COC(=O)c1n[nH]c2ccccc12)NC(=O)NC12CC3CC(CC(C3)C1)C2` gave TGFb SMAD3 inh -10%, TDP1 block -2%, TDP1 cell CPT 13µM*, IL1B secr inh 28, HepG2 viability 13% and TDP1 cell noCPT 9.2µM*.
`CC(C)c1ccc(CN(C(=O)/C=C/c2ccco2)C2CCS(=O)(=O)C2)cc1` (stereo not given) gave TGFb SMAD3 inh -28%, TDP1 block 1%, TDP1 cell CPT inconclusive, IL1B secr inh -86*, HepG2 viability 20% and TDP1 cell noCPT inconclusive.
`OCCC1CN(Cc2ccc(Oc3ncccn3)cc2)CCN1C1CCCC1` (stereo not given) gave TGFb SMAD3 inh -5%, TDP1 cell CPT inconclusive, IL1B secr inh -16, HepG2 viability 1% and TDP1 cell noCPT 1%.

From PubChem
